Results taken from PubChem BioAssay (NCI).
The panel holds about 83,000 compounds, 20% with a hit somewhere; the sample as a whole holds those more often.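 The test compound was applied at a single concentration to cells in 96-well plates for 48 hours, and percent growth was recorded.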 Unmarked numbers belong to inactive results. Active and inactive are the calls of the source. Rule for the calls: active = growth percent below 10; inactive = the rest.

Key:
Assay in all cases: NCI-60 one-dose screen, 48 h (100 = growth as untreated, 0 = no growth, -100 = all killed)
HCT-15 colon = settings: 10 µM unless noted
HT29 colon = settings: 10 µM unless noted
SNB-19 CNS = settings: 10 µM unless noted
U251 CNS = settings: 10 µM unless noted
PC-3 prostate = settings: 10 µM unless noted
UACC-62 melanoma = settings: 10 µM unless noted
SK-MEL-28 melanoma = settings: 10 µM unless noted
SK-MEL-2 melanoma = settings: 10 µM unless noted
EKVX NSCLC = settings: 10 µM unless noted
SN12C renal = settings: 10 µM unless noted
TK-10 renal = settings: 10 µM unless noted
ACHN renal = settings: 10 µM unless noted
CAKI-1 renal = settings: 10 µM unless noted
A498 renal = settings: 10 µM unless noted
CCRF-CEM leukemia = settings: 10 µM unless noted
MOLT-4 leukemia = settings: 10 µM unless noted
LOX IMVI melanoma = settings: 10 µM unless noted
UO-31 renal = settings: 10 µM unless noted
SK-MEL-5 melanoma = settings: 10 µM unless noted
SNB-75 CNS = settings: 10 µM

Row | Structure (SMILES) | growth (HCT-15 colon) | growth (HT29 colon) | growth (SNB-19 CNS) | growth (U251 CNS) | growth (PC-3 prostate) | growth (UACC-62 melanoma) | growth (SK-MEL-28 melanoma) | growth (SK-MEL-2 melanoma) | growth (EKVX NSCLC) | growth (SN12C renal) | growth (TK-10 renal) | growth (ACHN renal) | growth (CAKI-1 renal) | growth (A498 renal) | growth (CCRF-CEM leukemia) | growth (MOLT-4 leukemia) | growth (LOX IMVI melanoma) | growth (UO-31 renal) [%] | growth (SK-MEL-5 melanoma) | growth (SNB-75 CNS) [%]
1 | Brc1cccc(-c2cc(-c3ccc4nccnc4c3)[nH]n2)c1 | 9.57% [25 µM] (active) | 5.66% [25 µM] (active) | 30.5% [25 µM] | 21.7% [25 µM] | 27% [25 µM] | 38.1% [25 µM] | 64.9% [25 µM] | 46.3% [25 µM] | 16% [25 µM] | 35.5% [25 µM] | 52.1% [25 µM] | 39.6% [25 µM] | 29.4% [25 µM] | -9.23% [25 µM] (active) | 15.3% [25 µM] | 30.2% [25 µM] |  |  |  | 
2 | COc1ccc(/C=C2\Oc3cc(OCCCN4CCCC4)ccc3C2=O)c(OC)c1 | 17.8% | 10.2% | 74.4% | 54.4% | 66.8% | 99.3% | 105% | 103% | 96.1% | 91.8% | 103% | 91.4% | 91.9% |  |  | 32.7% | -27.7% (active) | 74.9 |  | 
3 | COc1ccc(/C=C2\N=C(c3ccccc3)N(C(=O)c3ccccc3O)NC2=O)cc1 | 104% | 104% | 96.6% | 94.2% |  | 82.8% |  |  | 88.3% | 86.6% | 97.7% | 103% |  | 73.6% |  | 48.3% |  | 95.9 | 101% | 
4 | COc1ccc(-c2nc(N3CCCC3=O)sc2Br)cc1OC | 89.8% | 82.7% | 93.8% | 96.7% | 101% | 90% |  | 86.5% |  | 104% | 94.1% | 93% | 99.4% | 88.3% | 96.4% | 93.8% | 100% | 93.6 |  | 
5 | CCN(CC)c1ccc(CNc2ccnc3ccccc23)cc1 | 58.6% | 24.8% |  | 52.4% | 42.4% | 76.4% | 80.4% | 79.3% | 45.3% | 64% | 60% | 75.8% | 61.9% | 48.2% | 53.3% | 51.7% | 54.7% | 31.6 | 8.05% (active) | 
6 | C=C1c2nc3ccccc3n2C=C(c2ccc(Cl)cc2)N1Cc1ccccc1 | 78.2% | 77.4% | 85.3% | 90.9% |  | 71% | 147% | 69.7% | 70.8% | 95.1% | 119% | 81.4% | 79% | 84.7% | 78.9% | 58.5% | 90.5% | 48.2 | 79.1% | 
7 | C=C[C@@H]1C[C@@H]2Cc3c(C)cc(C)cc3N1O2 | 101% |  | 113% | 90.2% | 93% | 96% | 101% | 110% | 81.6% | 101% | 92.7% | 101% | 92.3% | 95.1% | -61.1% (active) | -50.7% (active) | 88.4% | 101 | 103% | 95.4
8 | C=C(C)[C@@H]1C[C@@H]2Cc3cc(F)ccc3N1O2 | 92.9% |  | 105% | 89.5% | 95% | 95% | 107% | 98.1% | 85.9% | 98.6% | 97% | 95.4% | 98% | 95.2% | -47.4% (active) |  | 94.6% | 77.4 | 95.3% | 95.9
